A short description of test [1]: NCI Yeast Anticancer Drug Screen. Data for the rad50 strain (AID 155).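 Also: 0% = growth of vehicle-only cultures of the same strain.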 To be noted: S. cerevisiae rad50 strain growth inhibition, stronger effect = higher value. In a few lines:
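Relative growth inhibition (compound vs vehicle) was measured in yeast with a defined repair-gene alteration.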

Test [2] can be described thus: NCI Yeast Anticancer Drug Screen. Data for the mec2-1 strain (AID 157). To be noted: S. cerevisiae mec2-1 strain, stronger effect = higher value. In a few lines:
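mec2-1 yeast strain, carrying an alteration in DNA damage repair or cell cycle control, was exposed to compounds; growth inhibition was measured relative to vehicle-treated controls.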

Test [3] can be described thus: NCI Yeast Anticancer Drug Screen. Data for the sgs1 mgt1 strain (AID 161).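 Also: 0% = growth of cultures given vehicle only.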 To be noted: S. cerevisiae sgs1 mgt1 strain, stronger effect = higher value. In a few lines:
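Growth of a repair-deficient yeast mutant was monitored after compound treatment and expressed as inhibition relative to vehicle-treated cultures.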

Test [4] is described as follows: NCI Yeast Anticancer Drug Screen. Data for the cln2 rad14 strain (AID 165).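 Also: 0% = growth equal to vehicle treated cultures.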 As to conditions: S. cerevisiae cln2 rad14 strain, stronger effect = higher value. The method in brief:
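Yeast carrying cln2 and rad14 alterations (cell cycle control and DNA damage repair) were exposed to compounds. Growth inhibition was measured against vehicle-treated controls.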

The nature of test [5]: NCI Yeast Anticancer Drug Screen. Data for the bub3 strain (AID 167). As to conditions: S. cerevisiae bub3 mutant strain, stronger effect = higher value. In a few lines: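 Screening used yeast with an engineered genetic alteration affecting cell cycle control. Compound-exposed cultures were compared with vehicle cultures, and reduced growth was taken as inhibition.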
Test [6] is described as follows: NCI Yeast Anticancer Drug Screen. Data for the mlh1 rad18 strain (AID 175). As to conditions: S. cerevisiae mlh1 rad18 strain growth inhibition, stronger effect = higher value. In a few lines: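 Growth inhibition of the yeast strain was measured after compound exposure and expressed relative to vehicle-treated controls. The strain carries defined defects in DNA damage repair.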

[7] abbreviates: at 5.0 µM (retest, dose inferred, filed as 0.5).
The mark [8] stands for this setting: at 50.0 µM (retest, dose inferred, filed as 5.0).

SMILES strings stand for the structures. Where “and” joins values, the source holds several entries; their conditions need not be identical. Equal entries are not always repeated. This is part of a sample that, as a whole, favours compounds with a hit. Of some 79,000 tested, about 15% had one in any assay. Some compounds were tested as several samples or in several runs, with calls that do not always agree. Calls of active or inactive are those of the source. Rule as the data show it: active = growth inhibition above about 70%; inactive = the rest.

Take `CCOP(=O)(Cc1cccc2ccccc12)OCC`: the growth inhibition is 5% (inactive) in test [1] (setting [7]); 13% (inactive) in test [1] (setting [8]); 4.65% (inactive) in test [1] (at 50.0 µM); 5% (inactive) in test [2] (setting [7]); -6% (inactive) in test [2] (setting [8]); -7.95% (inactive) in test [2] (at 50.0 µM). Moreover, the growth inhibition in test [3] (setting [7]) is 4% (inactive); in test [3] (setting [8]), 17% (inactive); in test [3] (at 50.0 µM) it was 13.4% (inactive); in test [4] (setting [7]) it was 2% (inactive); in test [4] (setting [8]), 14% (inactive); in test [4] (at 50.0 µM), 2.1% (inactive). In addition, the growth inhibition is 14% (inactive) in test [5] (setting [7]); 2% (inactive) in test [5] (setting [8]); 19.9% (inactive) in test [5] (at 50.0 µM); 17% (inactive) in test [6] (setting [7]); 29% (inactive) in test [6] (setting [8]); -3.35% (inactive) in test [6] (at 50.0 µM).

Take `c1ccc2c(c1)CCc1c-2[nH]c2ccccc12`: the growth inhibition is -67% (inactive) in test [1] (setting [7]); 79% (active) in test [1] (setting [8]); 72.2% (active) in test [1] (at 50.0 µM); -8% (inactive) in test [2] (setting [7]); 77% (active) in test [2] (setting [8]); 36.4% (inactive) in test [2] (at 50.0 µM). For the same compound, the growth inhibition was -9% (inactive) in test [3] (setting [7]); 90% (active) in test [3] (setting [8]); 71.7% (active) in test [3] (at 50.0 µM); -60% (inactive) in test [4] (setting [7]); 65% (inactive) in test [4] (setting [8]); 51.8% (inactive) in test [4] (at 50.0 µM). For the same compound, the growth inhibition in test [5] (setting [7]) is -48% (inactive); in test [5] (setting [8]), 87% (active); in test [5] (at 50.0 µM), 89.8% (active); in test [6] (setting [7]), -43% (inactive); in test [6] (setting [8]), 83% (active); in test [6] (at 50.0 µM), 83.2% (active).

For the compound `Cc1cccc(C)c1NC(=O)/C(CC(=O)CC(c1ccccc1)c1c(O)c2ccccc2oc1=O)=N/O` (configuration not stated), the growth inhibition in test [1] (setting [7]) is 26% (inactive); in test [1] (setting [8]), 60% (inactive); in test [1] (at 50.0 µM), 1.1% (inactive); in test [2] (setting [7]) it was 20% (inactive); in test [2] (setting [8]), 34% (inactive); in test [2] (at 50.0 µM), -5.8% (inactive). For the same compound, the growth inhibition in test [3] (setting [7]) is 13% (inactive); in test [3] (setting [8]), 55% (inactive); in test [3] (at 50.0 µM), -1.5% (inactive); in test [4] (setting [7]), 28% (inactive); in test [4] (setting [8]), 45% (inactive); in test [4] (at 50.0 µM), -10.4% (inactive). Moreover, the growth inhibition in test [5] (setting [7]) is 35% (inactive); in test [5] (setting [8]), 50% (inactive); in test [5] (at 50.0 µM), 4.85% (inactive); in test [6] (setting [7]) it was 25% (inactive); in test [6] (setting [8]) it was 43% (inactive); in test [6] (at 50.0 µM) it was 2.1% (inactive).

On to `CCC[CH2][Sn]([CH2]CCC)([S]C1=NCCS1)[S]C1=NCCS1`, for which the growth inhibition in test [1] (setting [7]) was 96% (active); in test [1] (setting [8]) it was 96% (active); in test [1] (at 50.0 µM), 90.7% (active); in test [2] (setting [7]) it was 97% (active); in test [2] (setting [8]), 97% (active); in test [2] (at 50.0 µM), 90.7% (active). Also, the growth inhibition in test [3] (setting [7]) is 97% (active); in test [3] (setting [8]) it was 97% (active); in test [3] (at 50.0 µM) it was 90.9% (active); in test [4] (setting [7]) it was 95% (active); in test [4] (setting [8]) it was 95% (active); in test [4] (at 50.0 µM) it was 89.7% (active). In addition, the growth inhibition was 95% (active) in test [5] (setting [7]); 95% (active) in test [5] (setting [8]); 88.3% (active) in test [5] (at 50.0 µM); 96% (active) in test [6] (setting [7]); 96% (active) in test [6] (setting [8]); 86.5% (active) in test [6] (at 50.0 µM).

On to `N#CC(C#N)=Cc1cc(Cl)ccc1O`, for which the growth inhibition in test [1] (setting [7]) was 11% (inactive); in test [1] (setting [8]), 79% (active); in test [1] (at 50.0 µM), 56% (inactive) and 4.55% (inactive); in test [2] (setting [7]) it was -14% (inactive); in test [2] (setting [8]), 44% (inactive); in test [2] (at 50.0 µM), 45.5% (inactive) and 17.9% (inactive). In addition, the growth inhibition is 2% (inactive) in test [3] (setting [7]); 58% (inactive) in test [3] (setting [8]); 46% (inactive) and 65.7% (inactive) in test [3] (at 50.0 µM); 4% (inactive) in test [4] (setting [7]); 30% (inactive) in test [4] (setting [8]); 40.7% (inactive) and -4.9% (inactive) in test [4] (at 50.0 µM). Further, the growth inhibition in test [5] (setting [7]) is 31% (inactive); in test [5] (setting [8]), 64% (inactive); in test [5] (at 50.0 µM), 20.7% (inactive) and 2.2% (inactive); in test [6] (setting [7]) it was 8% (inactive); in test [6] (setting [8]), 71% (active); in test [6] (at 50.0 µM), 65.8% (inactive) and 39.8% (inactive).

For `COc1cccc2c1cc([N+](=O)[O-])c1c(C(=O)O)cc3c(c12)OCO3`, the growth inhibition is 35% (inactive) and 54% (inactive) in test [1] (setting [7]); 95% (active) and 94% (active) in test [1] (setting [8]); 87.8% (active) and 91% (active) in test [1] (at 50.0 µM); 4% (inactive) and 39% (inactive) in test [2] (setting [7]); 83% (active) and 93% (active) in test [2] (setting [8]); 85.7% (active) and 91.7% (active) in test [2] (at 50.0 µM). For the same compound, the growth inhibition was 22% (inactive) and 61% (inactive) in test [3] (setting [7]); 94% (active) and 95% (active) in test [3] (setting [8]); 88.3% (active) and 88.7% (active) in test [3] (at 50.0 µM); -11% (inactive) and 19% (inactive) in test [4] (setting [7]); 62% (inactive) and 84% (active) in test [4] (setting [8]); 84.4% (active) and 86.8% (active) in test [4] (at 50.0 µM). Also, the growth inhibition in test [5] (setting [7]) was 18% (inactive) and 49% (inactive); in test [5] (setting [8]) it was 78% (active) and 93% (active); in test [5] (at 50.0 µM) it was 89.8% (active) and 90.5% (active); in test [6] (setting [7]) it was 25% (inactive) and 71% (active); in test [6] (setting [8]) it was 90% (active) and 95% (active); in test [6] (at 50.0 µM), 88.7% (active) and 79.7% (active).

With `c1ccc(C(C(=Nc2ccc(Cc3ccc(N=C(C(c4ccccc4)c4ccccc4)N4CC4)cc3)cc2)N2CC2)c2ccccc2)cc1`, the growth inhibition in test [1] (setting [7]) is 5% (inactive); in test [1] (setting [8]), 86% (active); in test [1] (at 50.0 µM) it was 85.6% (active); in test [2] (setting [7]), 42% (inactive); in test [2] (setting [8]) it was 59% (inactive); in test [2] (at 50.0 µM), 92.5% (active). In addition, the growth inhibition in test [3] (setting [7]) is 5% (inactive); in test [3] (setting [8]), 70% (active); in test [3] (at 50.0 µM), 94.1% (active); in test [4] (setting [7]), 8% (inactive); in test [4] (setting [8]), 62% (inactive); in test [4] (at 50.0 µM), 77.2% (active). The growth inhibition in test [5] (setting [7]) was 5% (inactive); in test [5] (setting [8]), 87% (active); in test [5] (at 50.0 µM), 85.8% (active); in test [6] (setting [7]) it was 11% (inactive); in test [6] (setting [8]) it was 71% (active); in test [6] (at 50.0 µM) it was 91.7% (active).

`S=P(Nc1ccccc1)(Oc1ccccc1)c1ccccc1` (configuration not stated): the growth inhibition in test [1] (setting [7]) is -1% (inactive); in test [1] (setting [8]) it was 90% (active); in test [1] (at 50.0 µM), 93.8% (active); in test [2] (setting [7]) it was 5% (inactive); in test [2] (setting [8]), 91% (active); in test [2] (at 50.0 µM) it was 94.5% (active). The growth inhibition in test [3] (setting [7]) is 3% (inactive); in test [3] (setting [8]) it was 90% (active); in test [3] (at 50.0 µM), 93.3% (active); in test [4] (setting [7]) it was -1% (inactive); in test [4] (setting [8]), 87% (active); in test [4] (at 50.0 µM), 91% (active). Moreover, the growth inhibition in test [5] (setting [7]) was 1% (inactive); in test [5] (setting [8]), 88% (active); in test [5] (at 50.0 µM), 92.4% (active); in test [6] (setting [7]) it was 6% (inactive); in test [6] (setting [8]), 88% (active); in test [6] (at 50.0 µM), 92.7% (active).

With `CC[N+](C)(CC)CCNC(=O)C(O)(c1ccccc1)c1ccccc1`, the growth inhibition in test [1] (setting [7]) is -8% (inactive); in test [1] (setting [8]), 40% (inactive); in test [1] (at 50.0 µM), 92.7% (active); in test [2] (setting [7]), -13% (inactive); in test [2] (setting [8]) it was 52% (inactive); in test [2] (at 50.0 µM) it was 95.5% (active). The growth inhibition is -6% (inactive) in test [3] (setting [7]); 36% (inactive) in test [3] (setting [8]); 96.5% (active) in test [3] (at 50.0 µM); -2% (inactive) in test [4] (setting [7]); 35% (inactive) in test [4] (setting [8]); 93.2% (active) in test [4] (at 50.0 µM). Besides, the growth inhibition is -5% (inactive) in test [5] (setting [7]); 23% (inactive) in test [5] (setting [8]); 95.1% (active) in test [5] (at 50.0 µM); -1% (inactive) in test [6] (setting [7]); 40% (inactive) in test [6] (setting [8]); 94.4% (active) in test [6] (at 50.0 µM).

The record behind these values is PubChem BioAssay (NCI).
